Laboratory results: PubChem BioAssay
Calls of active or inactive are those of the source.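 Rule for the calls, unless noted: active = inhibition of the reporter signal at or above 50%; inactive = inhibition below 50%.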

Key:
[1] = inhibitors of TNFa-induced NFkB p65 translocation, primary screen, imaging, HUVEC, MLSMR starter and 10KST1 sets (AID 438;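 active = inhibition above 20% together with a positive visual image hit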;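 note: compound added about 3h40 before a 20 min TNFalpha stimulation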;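 for inhibition: signal is the nuclear over cytoplasmic p65 intensity ratio per well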); settings: HUVEC TNFa-induced p65 nuclear translocation; cell count: measured here: nuclei count (cytotoxicity indicator), at 2.08 µM; inhibition: at 2 µM, stronger effect = higher value, 0% TNFa-plus-vehicle, 100% no-TNFa wells
[2] = inhibitors of mutant huntingtin aggregation, primary screen, imaging, exon1htt(103Q)mCFP cells, high-content imaging (AID 483;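 active = visual image review flags a hit and inhibition of aggregation exceeds 20%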;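 note: compound exposure lasted 3 days before fixation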;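 for nuclei count: percent of the per-plate median nuclei count of sample wells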); settings: exon1htt(103Q)mCFP cell line, aggregate imaging, at 2 µM; inhibition of aggregation: stronger effect = higher value; nuclei count: measured here: cell count, toxicity
[3] = inhibitors of E-selectin induction by TNFa, primary screen, imaging, HUVEC, immunofluorescence, MLSMR starter and 10KST1 sets (AID 487;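 active = visually confirmed hit in the image check and inhibition above 20%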;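 for inhibition: signal is fraction of cell area covered by stained E-selectin grains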;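 for nuclei count: 100% = median nuclei count of all wells on the same plate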); settings: HUVEC TNFalpha-induced E-selectin immunofluorescence imaging, at 2 µM; inhibition: stronger effect = higher value; nuclei count: measured here: cell number, toxicity
[4] = biological target: Voltage-gated potassium channel subunit beta-2 (Rattus norvegicus) (UniProt P62483); experiment: KvBeta enzyme negative modulators, primary screen, biochemical, NADPH fluorescence (AID 622;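 active = fluorescence slope higher than the sample average by over 3 SD, cut at about -0.22 in these data, passing the limit was not always enough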;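 note: slope of raw intensity against log time taken from 70 to 1610 s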); settings: recombinant KvBeta, 4-cyanobenzaldehyde reduction, at 10 µM, stronger effect = higher value
Chain of Voltage-gated potassium channel subunit beta-2 (Rattus norvegicus) (P62483 whole entry, looked up): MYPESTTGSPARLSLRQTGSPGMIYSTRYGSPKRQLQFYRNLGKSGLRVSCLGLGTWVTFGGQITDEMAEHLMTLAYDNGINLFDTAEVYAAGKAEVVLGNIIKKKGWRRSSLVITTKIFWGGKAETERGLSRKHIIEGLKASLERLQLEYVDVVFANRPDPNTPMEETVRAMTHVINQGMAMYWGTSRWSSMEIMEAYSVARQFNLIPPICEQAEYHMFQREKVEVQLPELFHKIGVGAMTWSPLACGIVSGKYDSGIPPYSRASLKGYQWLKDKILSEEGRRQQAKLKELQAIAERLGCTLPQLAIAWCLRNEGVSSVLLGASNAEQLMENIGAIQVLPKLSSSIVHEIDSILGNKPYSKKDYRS

[5] = biological target: Voltage-gated potassium channel subunit beta-2 (Rattus norvegicus) (UniProt P62483); experiment: KvBeta positive modulators, primary screen, biochemical, NADPH fluorescence (AID 623;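 active = NADPH fluorescence slope more negative than the mean of all samples by about 3 SD, 99.7% confidence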;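 note: fluorescence intensity change per second fitted from 20 to 320 s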); settings: Recombinant KvBeta, NADPH fluorescence decrease slope, 10 min; at 10 µM; stronger effect = lower value
[6] = biological target: Alpha-2C adrenergic receptor (Homo sapiens) (UniProt P18825); experiment: modulators of alpha2C/GIRK thallium flux, primary screen, cell-based, HEK293 alpha2C/GIRK1/2 (AID 624;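 active = fluorescence slope after compound addition differing from the mean of all screened samples at 99.7% confidence, in either direction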;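 note: slope of fluorescence ratio to pre-addition baseline per second over 15 to 24 s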); settings: thallium flux BTC fluorescence, at 10 µM, actives lie on both sides
Chain of Alpha-2C adrenergic receptor (Homo sapiens) (P18825 whole entry, looked up): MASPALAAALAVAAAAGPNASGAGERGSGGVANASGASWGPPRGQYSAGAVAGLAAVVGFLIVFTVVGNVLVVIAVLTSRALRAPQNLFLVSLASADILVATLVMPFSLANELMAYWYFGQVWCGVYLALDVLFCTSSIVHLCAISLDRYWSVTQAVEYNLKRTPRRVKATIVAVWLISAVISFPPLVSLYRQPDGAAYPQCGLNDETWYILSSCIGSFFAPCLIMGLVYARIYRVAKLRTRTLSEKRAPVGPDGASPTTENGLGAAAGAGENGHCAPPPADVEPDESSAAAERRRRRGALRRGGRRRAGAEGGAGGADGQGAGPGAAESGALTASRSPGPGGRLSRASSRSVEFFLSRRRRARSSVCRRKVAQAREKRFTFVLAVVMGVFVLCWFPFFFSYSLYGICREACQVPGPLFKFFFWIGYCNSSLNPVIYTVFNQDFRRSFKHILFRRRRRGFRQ

[7] = inhibitors of Sendai virus-induced IRF3 signaling, primary screen, TLR/RLR signaling modifier project, cell-based, Sendai virus stimulus, luciferase, 10K MLSCN set (AID 602276;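 active = inhibition at or above 50% at 10 µM; inactive = inhibition below 50%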;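 note: firefly luciferase from ISG56 promoter only with Renilla not read in this screen; 0% = Sendai virus plus DMSO and 100% = medium plus DMSO without virus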); settings: HEK293 RL24 IRF3 luciferase reporter, at 10 µM, stronger effect = higher value
[8] = inhibitors of poly I:C-induced TLR3 signaling, primary screen, cell-based, poly I:C stimulus, luciferase, 10K MLSCN set (AID 602277); settings: HEK293-TLR3 RL24 IRF3 luciferase reporter, at 10 µM, stronger effect = higher value

Row | SMILES | cell count [1] | inhibition [1] | inhibition of aggregation [2] | nuclei count [2] [%] | inhibition [3] | nuclei count [3] [%] | fluorescence slope [4] | NADPH fluorescence slope [5] | slope [6] | inhibition [7] | inhibition [8]
1 | Cc1cc(NC(=O)COc2cccc(C)c2C)no1 | 684 | 6.5% (inactive) | -9.8% (inactive) | 104 | -16.6% (inactive) | 121 | -0.549 (inactive) | -2.5e-05 (inactive) | 0.00696 (inactive) | -0.401% (inactive) | 0.183% (inactive)
2 | COc1ccccc1CNC(=O)C1CCCN(S(=O)(=O)c2cnc[nH]2)C1 (stereo not drawn) | 443 | 49.5% (active) | 27.9% (inactive) | 87.1 | -59.5% (inactive) | 103 | -0.558 (inactive) | 7.1e-07 (inactive) | 0.00747 (inactive) | -5.95% (inactive) | 0.0501% (inactive)
3 | O=C(NCc1ccc2c(c1)OCO2)C1CCCN(S(=O)(=O)c2cccnc2)C1 (stereo not drawn) | 584 | 7.6% (inactive) | -1.4% (inactive) | 96.3 | -65.3% (inactive) | 119 | -0.575 (inactive) | -2.7e-05 (inactive) | 0.00636 (inactive) | 8.73% (inactive) | 23.4% (inactive)
4 | Cc1nc2ccc(S(=O)(=O)NC(C(=O)N3CCCC3)C(C)C)cc2s1 (stereo not drawn) | 677 | 1.8% (inactive) | -21.4% (inactive) | 111 | -33% (inactive) | 110 | -0.613 (inactive) | 1.2e-05 (inactive) | 0.00717 (inactive) | 12.9% (inactive) | 13.8% (inactive)
5 | N#Cc1cnc(SCC(=O)c2ccccc2)nc1N | 682 | -10.7% (inactive) | 8.2% (inactive) | 63.1 | -20.8% (inactive) | 120 | -0.402 (inactive) | -2.9e-05 (inactive) | 0.00488 (inactive) | 4.13% (inactive) | -24.8% (inactive)
6 | CCc1nnc(NC(=O)c2ccc(COc3ccc(C)cc3)o2)s1 | 312 | -1.9% (inactive) | 6.3% (inactive) | 109 | 7.7% (inactive) | 110 | -0.468 (inactive) | -0.00028 (inactive) | 0.00745 (inactive) | -17.4% (inactive) | 99.8% (active)
7 | CC(=O)NCC(=O)N(Cc1ccco1)C1(C(=O)NC2CCCCC2)CCCCC1 | 571 | 5.7% (inactive) | 19.5% (inactive) | 132 | -9.3% (inactive) | 128 | -0.538 (inactive) | -4.2e-05 (inactive) | 0.00597 (inactive) | 9.16% (inactive) | 19.2% (inactive)
8 | COc1cc(NC2=CC(=O)CC(C)(C)C2)cc(OC)c1 | 346 | 7.5% (inactive) | -8.1% (inactive) | 110 | -3.1% (inactive) | 103 | -0.373 (inactive) | 6.9e-06 (inactive) | 0.00551 (inactive) | -4.89% (inactive) | -12.1% (inactive)
